Assay results taken from PubChem BioAssay (NCI).
Several values for one entry are separate records, joined by “and”; a condition that tells them apart may be missing. Equal values may be shown once. About 83,000 compounds went through this panel and 20% of them were active in at least one assay; those are over-represented in the sample as a whole.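 Growth was measured after 48 h exposure to one concentration of compound in 96-well plates. Values under 10 count as active.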 A number with no mark means an inactive call. Activity calls are given as the source filed them. Starred links: 1 amine or outer side, 2 acyl side, 3 side chain; linkers in the order of their positions; H or OH if unused. Positions of bridges follow the written chain, without caps; N, C: chain ends. Non-standard residues stand in square brackets, D forms with d. Residues, ends and D or L forms follow the SMILES beside them. Chains are numbered I, II in the order given. Actinocin(9to1) = Cc1c2oc3c(C)ccc(C(=O)[*:1])c3nc-2c(C(=O)[*:2])c(N)c1=O; aThr = C[C@H](O)[C@H](N)C(=O)O; NMeV = CN[C@H](C(=O)O)C(C)C; Sar = CNCC(=O)O

System: OVCAR-5 ovarian
Test: NCI-60 one-dose screen, 48 h (100 = growth as untreated, 0 = no growth, -100 = all killed)
Conditions: 0.0025 µM
Description: Growth inhibition of the OVCAR-5 human tumor cell line is measured as a screen for anti-cancer activity. Cells are grown in 96 well plates and exposed to the test compound for 48 hours. Compounds are tested at a single concentration, which is 10^-5 M for most compounds. The reported endpoint is percent growth (GI% or GIPRCNT), where numbers from 0 - 100% represent growth inhibition, and numbers from -100% - 0 represent cell death. For example, a value of 40 represents 60% growth inhibition. A value of 0 means no net growth occurred over the course of the experiment. A value of -40 indicates 40% of cells at the beginning of the experiment died by the end of the experiment. A value of -100 means all cells are dead at the end of the experiment.
NCI-60 Human Tumor Cell Lines Screen was performed using the standard one-dose NCI protocol, which is described in more detail at https://dtp.cancer.gov/discovery_development/nci-60/default.htm.
Compounds with GIPRCNT values below 10 were considered active. Activity score was based on GIPRCNT using the following formula: […]
Score is 0 for GIPRCNT values of 100 or above, 50 for GIPRCNT values of 0, and 100 for GIPRCNT values of -100.

Compound	growth [%]
Cc1c2oc3c(C)ccc(C(=O)N[C@@H]4C(=O)N[C@H](C(C)C)C(=O)N5CCC[C@H]5C(=O)N(C)CC(=O)N(C)[C@@H](C(C)C)C(=O)O[C@H]4C)c3nc-2c(C(=O)N[C@@H]2C(=O)N[C@H](C(C)C)C(=O)N3CCC[C@H]3C(=O)N(C)CC(=O)N(C)[C@@H](C(C)C)C(=O)O[C@H]2C)c(N)c1=O (I: [aThr][dV]P[Sar][NMeV] / II: [aThr][dV]P[Sar][NMeV]; ester I:1-I:C, II:1-II:C; linker I:N-II:N via Actinocin(9to1))	50.9

Same assay, conditions: 10 µM

Compound	growth
S=c1[nH]nc(Cc2ccccc2)c(=S)[nH]1	107%
COc1cc(C(C)(C)C)cc(OC)c1C(O)(c1c(OC)cc(C(C)(C)C)cc1OC)c1c(OC)cc(C(C)(C)C)cc1OC	-100% (active)
N#C/C(=C1C=C/C(=N\O)C(Cl)=C\1)c1ccccc1	64%
Cc1c2oc3c(C)ccc(C(=O)N[C@@H]4C(=O)N[C@H](C(C)C)C(=O)N5CCC[C@H]5C(=O)N(C)CC(=O)N(C)[C@@H](C(C)C)C(=O)O[C@H]4C)c3nc-2c(C(=O)N[C@@H]2C(=O)N[C@H](C(C)C)C(=O)N3CCC[C@H]3C(=O)N(C)CC(=O)N(C)[C@@H](C(C)C)C(=O)O[C@H]2C)c(N)c1=O (I: [aThr][dV]P[Sar][NMeV] / II: [aThr][dV]P[Sar][NMeV]; ester I:1-I:C, II:1-II:C; linker I:N-II:N via Actinocin(9to1))	-66.1% (active)
CSc1ccc2c(c1)C(N1CCN(C)CC1)Cc1ccccc1S2 (configuration not stated)	41.7%
CCCCCCCCCCCCCCCCCN	106%
Cc1cnc(/C=N\NC(N)=S)c2cccc(N)c12	34.9%
CN1CCN(c2ccc3nc(-c4ccc5nc(-c6ccc(O)cc6)[nH]c5c4)[nH]c3c2)CC1	61.9%
O=c1[nH]cc(F)c(=O)[nH]1	82.1% and 70.7%
Nc1ccc2cc(Br)c3ccccc3c2c1	79.9%
CN(C)CCC(=O)c1c[nH]c2ccccc12	109%
BrC/C=C/C[P+](c1ccccc1)(c1ccccc1)c1ccccc1	85.2%
O=C(/C(=C/c1ccccc1)CBr)c1ccccc1	122%
Cc1cc(NCCCN(C)C)c2ccc3c(ccc4c(NCCCN(C)C)cc(C)nc43)c2n1	-15.4% (active)

Same assay, conditions: 25 µM

Compound	growth [%]
O=c1[nH]cc(F)c(=O)[nH]1	44.3

Same assay, conditions: 50 µM

Compound	growth [%]
O=c1[nH]cc(F)c(=O)[nH]1	73
